In PubChem BioAssay AID720504 (National Center for Advancing Translational Sciences (NCATS), 2013):
Among all 360,000 compounds or so, about 10,000 (2.8%) were called active. Roughly 4% stayed inconclusive and do not appear here. Calls follow the shape of the dose curve; as a rule, active = well fitted inhibition curve with a large enough effect; inconclusive = small, poorly fitted or top-dose-only effect; inactive = flat fitted curve, though single readings scatter. For the sample, actives were picked, then their nearest neighbours and some compounds at random.

target: Serine/threonine-protein kinase PLK1 (Homo sapiens) (UniProt P53350); assay: qHTS for Inhibitors of PLK1-PDB (polo-like kinase 1 - polo-box domain): Primary Screen; conditions: Plk1 PBD binding of FITC phosphopeptide, fluorescence polarization; also: nearly all actives have a fitted effect of over 65% in size; as to max response, negative = inhibition: series mostly up to about 57 µM
% is scaled to controls: 0 for no effect and ±100 for the full control effect; potency is read from the fitted curve at half-maximal effect.

Chain of Serine/threonine-protein kinase PLK1 (Homo sapiens) (P53350 whole entry, looked up, the tested form may be a part): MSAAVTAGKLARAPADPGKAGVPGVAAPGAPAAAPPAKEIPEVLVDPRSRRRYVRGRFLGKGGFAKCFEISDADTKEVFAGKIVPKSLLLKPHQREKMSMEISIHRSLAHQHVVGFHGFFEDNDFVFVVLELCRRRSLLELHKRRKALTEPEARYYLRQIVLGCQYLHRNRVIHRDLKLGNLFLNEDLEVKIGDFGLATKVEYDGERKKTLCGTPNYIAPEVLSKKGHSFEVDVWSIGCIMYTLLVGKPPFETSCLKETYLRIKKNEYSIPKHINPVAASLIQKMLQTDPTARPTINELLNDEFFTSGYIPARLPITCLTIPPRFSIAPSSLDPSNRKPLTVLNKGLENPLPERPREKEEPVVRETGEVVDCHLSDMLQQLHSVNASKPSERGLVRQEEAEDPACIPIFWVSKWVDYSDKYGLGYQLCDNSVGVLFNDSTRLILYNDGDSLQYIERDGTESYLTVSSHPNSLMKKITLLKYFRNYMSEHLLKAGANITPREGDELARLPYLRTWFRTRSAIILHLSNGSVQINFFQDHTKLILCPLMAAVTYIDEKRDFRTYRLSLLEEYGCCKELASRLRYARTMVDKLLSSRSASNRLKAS

SMILES | max response, negative = inhibition | Potency
CCC(=O)Nc1sc(C(=O)Nc2ccccc2)c(C)c1C(=O)OC | -13% (inactive) | –
COc1ccc(S(=O)(=O)/N=C2\C=C(NS(=O)(=O)c3ccccc3)C(=O)c3ccccc32)cc1 | – | 29.9 µM (active)
O=C(NC(=S)Nc1ccc(NC(=O)c2cccs2)cc1)c1ccc([N+](=O)[O-])cc1 | -4.47% (inactive) | –
O=C(Nc1ccc(F)cc1)Nc1nnc([C@H]2C[C@H](O)[C@@H](CO)O2)s1 | 3.58% (inactive) | –
CCc1nc2c(OCCOc3ccc(F)cc3)cccn2c1N(C)C(=O)c1ccccc1F | -3.7% (inactive) | –
COc1cccc(C(NC(C)=O)c2nc(-c3cnc4ccccc4c3)cs2)c1 (stereo unspecified) | -4.39% (inactive) | –
O=C(NCc1ccco1)c1cccc(-c2ccc3nncn3c2)c1 | 6.92% (inactive) | –
CSCCC(c1nnnn1Cc1ccccc1)N1CCN(C/C=C/c2ccccc2)CC1 (stereo unspecified) | -5.15% (inactive) | –
CC(C)C[C@H]1CNC(=O)C(=O)N1C[C@@H]1CCCN1C[C@H](Cc1ccccc1)N1C[C@H](CC(C)C)N(CC2CCCCCC2)C(=O)C1=O | 2.6% (inactive) | –
Cc1ccc(C(=O)NCC(=O)NCc2cc(=O)n(C)c(=O)n2C)cc1 | – | 26.7 µM (active)
O=C(Nc1nsc(-c2ccccc2)n1)c1ccncc1 | 0.306% (inactive) | –
Cn1cnc(S(=O)(=O)N2C[C@@H](O)COC[C@@H]3O[C@H](CC(=O)NC4CCC4)CC[C@H]32)c1 | -0.717% (inactive) | –
OC[C@H]1O[C@@H](c2nc(-c3nc(-c4ccc(F)cc4)no3)cs2)[C@H](O)[C@@H](O)[C@H]1O | -9.06% (inactive) | –
COCCCN1C(=O)C(=O)/C(=C(/O)c2ccc3c(c2)CC(C)O3)C1c1cccnc1 (stereo unspecified) | -4.58% (inactive) | –
CC1=NN(C(=O)Cc2ccc(C)cc2)C(O)(c2cccnc2)C1 (stereo unspecified) | – | 23.8 µM (active)
CC(C)Nc1ncnc2c1ncn2[C@H]1CN(Cc2ccncc2)C[C@@H](CO)O1 | 0.157% (inactive) | –
Cc1[nH][nH]c(=O)c1C(c1ccc(-c2ccc(Cl)cc2)o1)c1c(C)[nH][nH]c1=O | – | 26.7 µM (active)
CCCNC(=O)C1(C)CCCN(Cc2c(C)nn(-c3ccccc3)c2C)C1 (stereo unspecified) | 2.73% (inactive) | –
Cc1cc(C)cc(NC(=O)CN2C(=O)c3ccccc3C2=O)c1 | -3.07% (inactive) | –

SMILES | max response, negative = inhibition | Potency
Nc1[nH]c(C(=O)c2ccccc2)c(-c2ccc(Br)cc2)c1C(=O)NC1CC1 | -9.8% (inactive) | –
O=C(O)/C=C/C(=O)NNc1ccc([N+](=O)[O-])cc1 | – | 6.7 µM (active)
COc1cccc(CNS(=O)(=O)c2ccc3c(c2)CC(C)N3C(=O)C2CCC2)c1 (stereo unspecified) | -3.29% (inactive) | –
CCCC/C=C/c1cccc2nncn12 | 0.37% (inactive) | –
COc1ccc(N)c(C)c1 | -0.841% (inactive) | –
CCOC(=O)c1ccccc1NC(=O)c1c(N)n(C)c(=O)[nH]c1=O | -13.3% (inactive) | –
COc1cccc(-n2c(=S)sc3c(=O)n(-c4ccccc4C)c(SCC(=O)O)nc32)c1 | -8.81% (inactive) | –
Cc1nn(-c2ccccc2)c(Cl)c1/C=C/C(=O)c1ccc(O)cc1 | -17.2% (inactive) | –
COC(=O)c1c(NC(=O)C2CC(C)=C(C)CC2C(=O)O)sc2c1CCCCC2 (stereo unspecified) | -20.4% (inactive) | –
CS(=O)(=O)c1ccc2c(c1)SC1=NC(=O)/C(=C/c3ccco3)C(=N)N12 | -3.25% (inactive) | –
CC(=O)N1CCc2c(sc(NC(=O)CCS(=O)(=O)c3ccccc3)c2C#N)C1 | -11.3% (inactive) | –
CCOC(=O)C(=O)Nc1nc(-c2ccccc2)c(CC)s1 | -16.3% (inactive) | –
C#CCOc1ccc(/C=C2/C(=O)ON=C2C)cc1OCC | – | 2.12 µM (active)
COc1cccc(CNC(=O)[C@@H]2CCCN2C(=O)[C@@H]2CCCN2C(=O)c2ccccc2)c1 | -5.85% (inactive) | –
CCc1cc(C(=O)N(CC)CC(=O)Nc2c(F)cccc2F)sc1C | -2.84% (inactive) | –
COc1ccc(OC)c(NC(=O)C2(C)CCN2C(=O)Cc2ccccc2)c1 (stereo unspecified) | -5.3% (inactive) | –
CCc1ccc(NC(=O)Cn2ncn3c(cc4ccccc43)c2=O)cc1 | – | 15 µM (active)
CCN(Cc1ccncc1)C(=S)Nc1ccccc1C | -0.726% (inactive) | –
O=C(COc1ccccc1)Nc1ccc(C(=O)N2CCCC2)cc1 | -9.45% (inactive) | –

SMILES | max response, negative = inhibition | Potency
CC1(C(=O)NS(=O)(=O)C2CC2)CCCN(C(=O)CSc2ccccc2)C1 (stereo unspecified) | -7.19% (inactive) | –
CC1(C(=O)NCc2ccc3c(c2)OCO3)CCN1CCc1ccccc1 (stereo unspecified) | 2.52% (inactive) | –
COc1ccc(CNC(=O)C2CCN(S(=O)(=O)c3ccc(SC)cc3)CC2)cc1 | -7.7% (inactive) | –
NS(=O)(=O)c1ccc(CNC(=O)c2cccc(Oc3ccccc3)c2)cc1 | -1.88% (inactive) | –
CCC1OC(C2CC2)CC2=C1C(=O)OC(C)(C)O2 (stereo unspecified) | -2.05% (inactive) | –
O=C(C1CCCO1)N1CCN(C(=O)C23CC4CC(CC(C4)C2)C3)CC1 (stereo unspecified) | -0.452% (inactive) | –
COC(=O)CCC(=O)N1CCCC(CO)(Cc2ccccc2)C1 (stereo unspecified) | – | 21.2 µM (active)
N#Cc1c(-c2ccccc2)cc(-c2ccccc2)nc1SCC(=O)O | – | 21.2 µM (active)
COc1ccc(NC(=O)N(C)C[C@H]2Oc3ncc(C#C[C@@H](C)O)cc3C(=O)N([C@H](C)CO)C[C@H]2C)cc1 | -0.325% (inactive) | –
O=C(N/N=C/c1cccc(Br)c1)c1ccc(N2CCCC2=O)cc1 | – | 26.7 µM (active)
CCC(=O)N1CCC(C)(C(=O)Nc2cc(OC)c(OC)c(OC)c2)C1 (stereo unspecified) | 4.76% (inactive) | –
COC(=O)[C@@]1(Cc2ccc(OC)cc2)[C@H]2c3cc(C(=O)N4CCCC4)n(Cc4ccc(OC(F)(F)F)cc4)c3C[C@H]2CN1C(=O)c1ccccc1 | 4.68% (inactive) | –
CCCCCCN1CCN(C2CN(Cc3cn(CCCCCC)nn3)S(=O)(=O)C2)CC1 (stereo unspecified) | 6.53% (inactive) | –
COc1ccc2[nH]c3c(C)c4cc[n+](C)cc4c(C)c3c2c1 | -4.23% (inactive) | –
CCCCOC(=O)CNc1nnc(SCC(=O)OCC)[nH]c1=O | – | 13.4 µM (active)
CN(C)C(=O)c1cccc(-c2cnc3c(NC=O)cc(-c4ccc(F)cc4)cn23)c1 | -19.5% (inactive) | –
COC(=O)c1ccc2nc(-c3ccc(Cl)cc3)c(Cc3cccc(F)c3)n2c1 | 1.38% (inactive) | –
CC1(C(=O)NS(=O)(=O)Cc2cccc(Cl)c2)CCN1C(=O)Cc1ccc(Cl)cc1Cl (stereo unspecified) | -4.29% (inactive) | –
